PubChem BioAssay AID588795 (National Center for Advancing Translational Sciences (NCATS), 2011)
“And” between values parts separate entries of the source, which are not always exact repeats. Equal entries are not always repeated. The whole screen tested about 390,000 compounds, of which about 1,400 (0.36%) were called active. Inconclusive results (about 2%) are left out. Calls come from the whole dose curve; as a rule, active = well fitted inhibition curve with a large enough effect; inconclusive = small, poorly fitted or top-dose-only effect; inactive = no such curve, though single readings can be large or run the other way. Many of the other results were omitted from the sample, so actives are more common in it than they were. More than one record can exist for a structure, and the calls need not agree.

target: Flap endonuclease 1 (Homo sapiens) (UniProt P39748); test: qHTS Assay for the Inhibitors of Human Flap endonuclease 1 (FEN1).; note: nearly all actives have a fitted effect of over 65% in size; details: Recombinant FEN1 flap cleavage, fluorescence, 15 min; series mostly up to 114 µM; activity change, negative = inhibition: at the top concentration
Description: The major human flap endonuclease FEN1 is an efficient structure-specific enzyme that recognizes and cleaves a 5'-unannealed DNA flap. It belongs to the RAD2 family nucleases, which are involved in DNA metabolism and are highly conserved in prokaryotes and eukaryotes. FEN1 is a key enzyme in DNA replication, repair and maintenance of genomic stability. 5'-flap removal by FEN1 is critical for Okazaki fragment processing during lagging strand DNA synthesis, long-patch base excision repair (LP BER), and regulating or facilitating recombination events. […] Deletion of the yeast FEN1 gene, i.e. rad27, results in an increased frequency of short DNA (3-32 bp) repeats, micro- and mini-satellite formation, trinucleotide repeat expansion, spontaneous recombination events, and a severe growth defect in association with cell cycle arrest in late S/G2 phase. […] Cells from fen1-/- blastocysts show increased apoptotic cell death after ionizing radiation treatment, and chicken cells lacking the fen1 gene are hypersensitive to DNA alkylating agents, e.g. methylmethane sulfonate (MMS) and N-methyl-N'-nitro-N-nitrosoguanidine (MNNG), as well as hydrogen peroxide.
NIH Chemical Genomics Center [NCGC]
NIH Molecular Libraries Probe Centers Network [MLPCN]
Assay Submitter (PI): David Wilson, National Institute of Aging
Three uL of reagents (buffer in column 3 and 4 as negative control and 10 nM FEN1 in columns 1, 2, and 5-48) were dispensed into 1,536-well black solid-bottomed plate. Compounds (23 nL) were transferred via Kalypsys pin tool equipped with 1536-pin array (10 nL slotted pins, V&P Scientific, San Diego, CA). The plates were then incubated for 15 min at room temperature, and 1 uL substrate (50 nM final concentration) were added to start the reaction read twice at 0 min read and 15 min on ViewLux reader. Throughout the screen, reagent bottle and all liquid lines were chilled and made light-tight to minimize reagent degradation. All screening operations were performed on a fully integrated robotic system (Kalypsys, San Diego, CA) containing one RX-130 and two RX-90 anthropomorphic robotic arms (Staubli, Duncan, SC). Library plates were screened starting from the lowest and proceeding to the highest concentration, and a "double-dipping" step of the highest concentration was required to access higher concentrations of compounds. Vehicle-only plates, with DMSO being pin-transferred to the entire column 5-48 compound area, were inserted uniformly at the beginning and the end of each library in order to monitor for and record any shifts in the background, which can be affected by reagent dispensers or loss in enzyme activity overtime. Screening data was corrected, normalized, and concentration-effect relationships were derived by using publicly-available curve fitting algorithms developed in-house (http://ncgc.nih.gov/pub/openhts). A four parameter Hill equation was fitted to the concentration-response data by minimizing the residual error between the modeled and observed responses.
% is set by controls: 0 for no effect and ±100 for the full control effect; potency is the fitted concentration of half-maximal effect.

Sequence of Flap endonuclease 1 (Homo sapiens) (P39748 whole entry, looked up, the tested form may be a part): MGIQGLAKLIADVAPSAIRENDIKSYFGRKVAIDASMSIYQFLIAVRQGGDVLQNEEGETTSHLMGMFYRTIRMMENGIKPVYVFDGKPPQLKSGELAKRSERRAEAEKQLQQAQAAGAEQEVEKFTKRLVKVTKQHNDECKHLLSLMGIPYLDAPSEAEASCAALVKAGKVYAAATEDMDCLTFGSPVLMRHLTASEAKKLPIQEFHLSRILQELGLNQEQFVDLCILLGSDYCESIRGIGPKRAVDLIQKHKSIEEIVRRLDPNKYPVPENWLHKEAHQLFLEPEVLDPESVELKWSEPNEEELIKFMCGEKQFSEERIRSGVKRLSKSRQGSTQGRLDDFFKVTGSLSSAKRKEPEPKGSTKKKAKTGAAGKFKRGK

Activity change, negative = inhibition, inactive:
CCc1ccc(NC(=O)CN2C(=O)C(c3ccccc3)=NC23CCCCCC3)cc1 -26.4%
CCN(CC)c1ccc(/C=C/c2c(C)cnc3ccc(C)cc23)cc1 -7.36%
SCc1nc2ccc(Cl)cc2[nH]1 3.96%
CC(C)(C)c1ccc(C(=O)C[n+]2cccc3cc(Cl)ccc32)cc1 -3.13%
O=C(O)c1cccc(N=NN2CCCCCC2)c1 -1.46%
Cc1cc(C)cc(NC(=O)CSc2nc(=O)n(CCN3CCOCC3)c3c2CCC3)c1 -3.17%
COc1ccc(-c2c(C)c3ccc(O)c(CN4CCN(C)CC4)c3oc2=O)cc1OC -15.2%
CCCCCCC1(C)NC(c2ccc3c(c2)OCO3)=CC(c2ccccc2O)N1 (stereo unspecified) -17.3%
CN(C)Cc1cn(-c2ccccc2)nc1-c1ccccc1 -15.4%
CN(N=O)c1ccc(C=C2c3ccccc3-c3ccccc32)cc1 -19.3%
CC1CC(C)CN(c2oc(-c3ccc(OCc4ccc(Cl)cc4)cc3)nc2C#N)C1 (stereo unspecified) 13.6%
N#Cc1ccc[n+](CC(=O)c2ccc(F)cc2)c1 17%
COc1cc(C(=O)Nc2ccc(-n3c(C)nc4ccccc4c3=O)cc2)cc(OC)c1OC -0.707%
N#CCC(=O)N/N=C/c1cn(Cc2ccc3ccccc3c2)c2ccccc12 3.82%
COc1ccc(/C=C/c2ccnc3ccccc23)cc1OC -27.7%
CCOc1ncccc1C(=O)NNC(=O)c1cccc(S(=O)(=O)Nc2ccccc2OC)c1 0.756%
CC1(C)Cc2ccccc2-c2c[nH]c(=O)n21 1.92%
CC(C)(C)OC(=O)N1CCC(c2c(C(=O)NCc3ccccn3)cnn2-c2ccc(F)cc2)CC1 17.5%
CCOC(=O)N1CCN(C(=O)CNC(=O)Cc2ccc(Cl)cc2)CC1 -3.43%
Cc1cccc(-c2nnc(SC(C)C(=O)Nc3ccccc3)n2C)c1 (stereo unspecified) -6.04%
Cc1ccc(/C=C(\C#N)C(=O)Nc2cc(C)ccc2C)cc1 16.1%
CCOC(=O)C1Nc2ccc(C(F)(F)F)cc2C2C=CCC12 (stereo unspecified) -23.5%
CN(Cc1ccccc1)c1ccc(/C=C/c2ccnc3ccccc23)cc1 -3.17%
O=C(CSc1nc(=O)n(Cc2cccnc2)c2c1CCC2)Nc1ccc(F)cc1F -2.33%
C[N+]1(CC(=O)c2cccs2)CCOCC1 -17.5%
Oc1ccc(Cl)cc1C1C=C(c2ccc3c(c2)OCO3)NC(c2ccc(F)c(Br)c2)N1 (stereo unspecified) -12.7%
COC(=O)c1ccccc1NS(=O)(=O)c1ccc2[nH]c(=O)[nH]c2c1 -6.85%
Cc1ccc(C=O)cc1Cl -1.08%
CCN1CCN(c2ccc(/C=C/c3ccnc4ccccc34)cc2)CC1 -31.7%
Cc1ccc(-c2nnc3ccc(SCC(N)=O)nn23)cc1 -1.5%
CCOC(=O)c1c(C)[nH]c(CCC(=O)NCCCN2CCN(c3cccc(Cl)c3)CC2)c1C -10.7%
Cc1ccc2ccc3c(c2n1)NS(=O)(=O)c1ccccc1-3 13.3%
CN1CCN(/[N+]([O-])=N/Oc2ccc([N+](=O)[O-])cc2[N+](=O)[O-])CC1 -16.6%
CN(C(=O)CCN1C(=O)/C(=C/c2ccccc2F)SC1=S)C1CCS(=O)(=O)C1 (stereo unspecified) -11.1%
Oc1ccc(Br)cc1C1C=C(c2ccc3c(c2)OCO3)NC(c2ccc(Cl)cc2)N1 (stereo unspecified) -18%
COc1ccc(CCNc2ncnc3c2cnn3-c2ccc(C)cc2)cc1 -15.5%
Cc1ccc(Cn2cnc3c(cnn3C(C)(C)C)c2=O)c(F)c1 -14.4%
COc1ccc(Nc2cc(C(=O)NCCCN(C)c3ccccc3)c3ccccc3n2)c(OC)c1 1.8%
NC(=O)Nc1ccc(/C=C/c2ccnc3ccccc23)cc1 2.76%
COc1cc2[nH]c(C)c(CCN3CCN(c4ccccc4)CC3)c2cc1OC -3.35%
C/C=C/NNC(=O)Cc1ccc(OC)cc1 -0.0345%
CN(CCOc1ccccc1)C(=O)c1cc(-c2ccco2)nc2ccccc12 6.29%

Potency, active:
c1ccc2cc3c(NCCN4CCOCC4)ccnc3cc2c1 17.8 µM
COc1nc(N=C(N)N)nc2c(C)cccc12 39.8 µM
Cc1nc(N=C(N)N)nc2c(C)cccc12 35.5 µM
COc1cccc2sc3cc(NCC[C@@H]4CCCN4C)ccc3c(=O)c12 50.1 µM
Cc1cc(C)c2nc3nc(C)cc(C)c3c(N)c2c1 39.8 µM
C[N+](C)(CCCCCC[N+](C)(C)CCCN1C(=O)c2cccc3cccc(c23)C1=O)CCCN1C(=O)c2cccc3cccc(c23)C1=O 2.51 µM
S=c1[nH]nc(-c2cc(-c3ccccc3)n[nH]2)n1/N=C/c1c2ccccc2cc2ccccc12 39.8 µM
CCOc1cccc2c1N[C@@H](c1ccc(C(=O)O)cc1)[C@H]1CC=C[C@@H]21 14.1 µM

Potency, inactive and 39.8 µM (active):
CC(C)(C)n1ncc2c(=O)n(Cc3ccc(Cl)cc3)cnc21
